Screens: PubChem BioAssay, The Scripps Research Institute Molecular Screening Center
This excerpt belongs to a sample that is enriched for hits.
TbREL1 primary = TbREL1 inhibition, primary screen. TbREL1 RNA ligation, FRET fluorescence. inhibition, % at 9.66 µM. P86926. 89,000 tested, 0.49% active;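 active = inhibition above the mean inhibition across all screened compounds plus 3 SD, cut at about 11% in these data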;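 note: 0% = plate median of test wells and 100% = NSC42067 control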
Target sequence (P86926 whole entry, looked up): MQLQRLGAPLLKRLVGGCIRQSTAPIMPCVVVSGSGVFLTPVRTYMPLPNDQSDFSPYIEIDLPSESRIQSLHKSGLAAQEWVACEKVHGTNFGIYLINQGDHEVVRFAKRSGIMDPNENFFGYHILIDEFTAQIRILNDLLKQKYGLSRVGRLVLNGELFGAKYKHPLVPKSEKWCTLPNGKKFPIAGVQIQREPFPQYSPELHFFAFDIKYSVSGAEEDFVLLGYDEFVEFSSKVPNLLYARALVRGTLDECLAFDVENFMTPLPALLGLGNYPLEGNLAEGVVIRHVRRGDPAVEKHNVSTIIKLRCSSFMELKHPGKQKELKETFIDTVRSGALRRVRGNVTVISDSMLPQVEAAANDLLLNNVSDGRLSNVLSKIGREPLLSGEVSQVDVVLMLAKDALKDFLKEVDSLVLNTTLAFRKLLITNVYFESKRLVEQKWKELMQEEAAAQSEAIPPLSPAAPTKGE
TbREL1 confirm = TbREL1 inhibition, confirmation | shares compounds with TbREL1 primary | TbREL1 RNA ligation, FRET fluorescence | inhibition, % at 9.66 µM | 390 tested, 37% active | AID 1117282;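 active = mean inhibition across replicates above a set limit taken from the earlier primary screen, cut at about 11% in these data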;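 note: 0% = REL1 with substrate and DMSO and 100% = REL1 plus control inhibitor NSC42067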
An asterisk follows results filed as active.

SMILES	TbREL1 primary	others
Cc1cccc(C(C)c2cnc[nH]2)c1C (stereo unspecified)	1
Cc1cc(/C=C2\C(=O)NC(=O)N(Cc3ccco3)C2=O)c(C)n1-c1ccc(C(=O)O)cc1	16*	TbREL1 confirm=3
CCCOC(=O)c1ccc(-[n+]2c(-c3ccccc3)cc(-c3ccccc3)cc2-c2ccccc2)cc1	10
CC(NC(=O)OC1CC2CCC1(C)C2(C)C)P(=O)(Oc1ccccc1)Oc1ccccc1 (stereo unspecified)	-4
COC(=O)C1=C(c2ccc(-c3ccccc3)c(F)c2)C[C@@H]2CC[C@H]1N2C(=O)N1CCOCC1	0
COCCOC(=O)c1c(N)n(Cc2ccc(OC)cc2)c2nc3ccccc3nc12	0
Oc1ccccc1-[n+]1c(-c2ccccc2)cc(-c2ccccc2)cc1-c1ccccc1	0
C=C1[C@@H](C)C2[C@H](Cc3ccccc3)NC(=O)[C@]23[C@H](OC(C)=O)/C=C/[C@@](C)(O)C(=O)[C@@H](C)C/C=C/[C@H]3[C@@H]1O (stereo partly specified)	-4
CCOC(=O)[C@]12Cc3cc(Cl)ccc3[C@H]1N(C1CCCCC1)C(=O)c1cc(OC)ccc12	3
C[C@H](NC(=O)OCc1ccccc1)C(=O)NC(Cc1ccccc1)P(=O)(Oc1ccccc1)Oc1ccccc1 (stereo partly specified)	3
Cc1cc(/C=C2/C(=O)NC(=O)N(c3ccccc3)C2=O)c(C)n1-c1ccc(F)cc1	3
C[n+]1c(-c2ccccc2)cc(CCCCc2cc(-c3ccccc3)[n+](C)c(-c3ccccc3)c2)cc1-c1ccccc1	13*
CC(NC(=O)OCc1ccccc1)P(=O)(Oc1ccccc1)Oc1ccccc1 (stereo unspecified)	1
Nc1c(C(=O)OCC2CCCO2)c2nc3ccccc3nc2n1Cc1cccs1 (stereo unspecified)	4
COP(=O)(OC)C(C)NC(=O)OCc1ccccc1 (stereo unspecified)	0
Brc1ccc(-[n+]2c(-c3ccccc3)cc(-c3ccccc3)cc2-c2ccccc2)cc1	12*	TbREL1 confirm=4
Cc1c(P(=S)(c2ccccc2)c2ccccc2)c2ccccc2n1C	4
CN1CCC(n2nccc2N)CC1	1
Cc1nc2c(=O)n(C)c(=O)nc-2n(C)n1	64*	TbREL1 confirm=89*
O=C1NC(=O)C(=Cc2ccc(-c3ccc(F)cc3O)o2)C(=O)N1	16*	TbREL1 confirm=15*
NC(Cc1ccc(N(CCCl)CCCl)cc1)C(=O)O (stereo unspecified)	7
COc1cc2c(c3oc4cccc(O)c4c(=O)c13)[C@@H]1C=CO[C@@H]1O2	2
C=C(C=O)CC1CC(O)[C@]2(C)OC3CC4OC5C[C@]6(C)O[C@]7(C)CCC8OC9C[C@]%10(C)OC%11C(C)=CC(=O)OC%11CC%10OC9C[C@@H](C)C8OC7CC6O[C@]5(C)C/C=C\C4OC3CC2O1 (stereo partly specified)	0
O=C(NC(CCC(O)CO)P(=O)(Oc1ccccc1)Oc1ccccc1)OCc1ccccc1 (stereo unspecified)	-1
COC(=O)C1=C(c2cccc(OCc3ccccc3)c2)C[C@@H]2CC[C@H]1N2C(=O)NCc1ccc(Cl)cc1	3
SMILES	TbREL1 primary	others
CC12CC1(C)C(=O)N(c1cc(Cl)cc(Cl)c1)C2=O (stereo unspecified)	1
O=C(CCCCCn1c(=S)[nH]c2ccccc2c1=O)N1CCC2(CC1)OCCO2	-6
O=C(Cn1ccc2ccccc2c1=O)NCC(=O)N1CCC2(CC1)OCCO2	11*
Nc1c(C(=O)NC2CCCC2)c2nc3ccccc3nc2n1CC1CCCO1 (stereo unspecified)	27*	TbREL1 confirm=12*
CC(NC(=O)OCc1ccccc1)[P+](=O)O (stereo unspecified)	0
COc1cc2c(cc1OC)C1[C@H]3C(=CC[C@H]1OC2O)CCN3C (stereo partly specified)	-4
COC(=O)C1=C(c2cccc(C#N)c2)C[C@@H]2CC[C@H]1N2C(=O)NCCOc1ccc(OC)cc1	-1
Nc1ccnn1C1CCNCC1	23*	TbREL1 confirm=5
[O-]c1ccccc1-[n+]1c(-c2ccccc2)cc(-c2ccccc2)cc1-c1ccccc1	8
COCCCn1c(N)c(C(=O)OCCOC)c2nc3ccccc3nc21	8
C[N+]1=C(N)NC2=C3CCCCC3ONC2C1 (stereo unspecified)	6
Cc1ccc(-n2c(C)cc(/C=C3/C(=O)NC(=O)N(Cc4ccco4)C3=O)c2C)cc1	-1
N#CC12c3ccccc3C(=O)N1Cc1cnnn1-c1ccccc12 (stereo unspecified)	4
COC(=O)c1c(N)n(Cc2ccc(OC)cc2)c2nc3ccccc3nc12	0
CC(C)(C)N1CC(C(=O)c2ccccc2)C1c1ccccc1 (stereo unspecified)	0
CCCCNC(=O)c1c(N)n(CCCOC)c2nc3ccccc3nc12	12*	TbREL1 confirm=34*
CCCCN1CCN(C(=O)COc2cc(=O)n(C)c3ccccc23)CC1	-4
O=C(CNCc1c(F)cccc1F)N1CCC2(CC1)OCCO2	1
Cc1ccc(-c2cc(-c3ccccc3)cc(-c3ccccc3)[n+]2-c2ccc(C(=O)O)cc2)cc1	-1
CC(C)CCP(=O)(O)O	2
